From PubChem BioAssay
Sampled rows, rich in hits. Any-hit rate of the full collection: about 2.1%.
APP transl inh: inhibitors of APP translation via 5'UTR reporter, primary screen, APP 5'UTR luciferase, SH-SY5Y cells | SH-SY5Y APP 5'UTR-luciferase reporter, luminescence | inhibition, % at 2 µM | 0.82% of 190,000 active;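 active means inhibition above a set limit, derived from the sample mean plus 3 SD, cut at about 45% in these data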
IEC-6 tox: cytotoxicity in IEC-6 intestinal epithelial cells, primary screen, cytotoxicity control for KLF5 inhibitor project, cell-based, luminescence | 0.78% of 290,000 active | inhibition, % at 5 µM | IEC-6 cytotoxicity, luminescence viability; in the data active means inhibition above about 22%
aSyn 5UTR inh: MLPCN primary screen, SNCA 5' untranslated region; 0.82% of 300,000 active; inhibition, % (tested at 7.5 µM); alpha-synuclein 5'UTR reporter, inhibitor activity; in the data active means inhibition above about 60%;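 further: H4 neuroglioblastoma cells stably carrying SNCA 5'UTR luciferase fusion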
BaF3 tox: parental Ba/F3 cell viability inhibition, counter-screen for JAK2V617F inhibitor project, murine pro-B, CellTiter-Glo luminescence; CellTiter-Glo ATP luminescence; inhibition, % at 5.6 µM; 1.1% of 220,000 active; AID 1486, 2009;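 active means inhibition above a per-campaign cutoff, the mean inhibition of all tested compounds plus 3 SD, cut at about 27% in these data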
KLF5 inhibitor: KLF5 expression inhibitors, primary screen, DLD-1 cells, luminescence; inhibition, % at 5 µM; AID 1700, 2009; DLD-1 KLF5 promoter-luciferase reporter; 0.23% of 290,000 active;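 active means inhibition above a per-plate limit of that plate's mean compound inhibition plus 3 SD, cut at about 60% in these data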;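 further: higher means less KLF5 promoter-driven luciferase light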
Ba/F3 V617F tox: reduced viability of JAK2V617F-dependent Ba/F3 cells, primary screen, JAK2V617F inhibitor project, cell-based, Ba/F3 EpoR-JAK2V617F, luminescence. 1.1% of 220,000 active. inhibition, % at 5.6 µM. ATP luminescence. AID 1446, 2008;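 active means inhibition above the campaign mean plus 3 SD over all tested compounds, cut at about 24% in these data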;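 further: cytokine-independent growth of Ba/F3 cells driven by EpoR plus mutant JAK2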
Large screens that a line does not name were inactive.

O=C(CSc1nnnn1-c1ccc(F)cc1)Nc1ccccc1F	none (no result: APP transl inh, BaF3 tox, Ba/F3 V617F tox)
CN1CCN(/N=C/c2ccc(N(c3ccccc3)c3ccccc3)cc2)CC1	aSyn 5UTR inh 71
C/C(=N\N1CCN(C2c3ccccc3-c3ccccc32)CC1)c1cccnc1	none
CCOC(=O)C1CCCN(CC(=O)Nc2nccs2)C1 (configuration not stated)	none (no result: APP transl inh, BaF3 tox, Ba/F3 V617F tox)
c1ccc(-c2c[n+]3c(n2-c2ccccc2)SCC3)cc1	BaF3 tox 61, Ba/F3 V617F tox 66 (no result: APP transl inh)
CSc1nc2ccccc2n1Cc1c(Cl)cccc1Cl	BaF3 tox 30
Cc1ccc(C)c(NC(=O)CN(C)C(=O)c2ccc3[nH]c4c(c3c2)CC(C)CC4)c1 (configuration not stated)	none (no result: APP transl inh, IEC-6 tox, BaF3 tox, KLF5 inhibitor, Ba/F3 V617F tox)
CCOc1ccc(-c2cc(CCCC(=O)Nc3cccc(OC)c3)no2)cc1	APP transl inh 80, aSyn 5UTR inh 68
COc1cc2c(cc1O)CC[n+]1cc3c(OC)c(OC)ccc3cc1-2	BaF3 tox 44.8
Cc1cc(NC(=O)NC2(C(F)(F)F)Oc3ccc(Cl)cc3O2)no1 (configuration not stated)	BaF3 tox 28, Ba/F3 V617F tox 51
CCCCCc1nc2c(c3c1CCCC3)CCCC2	none (no result: APP transl inh)
O=C(O)c1ccccc1C(=O)c1ccc(-c2ccccc2)cc1	none (no result: APP transl inh, BaF3 tox, Ba/F3 V617F tox)
CCCOc1cccc(-c2cc(C(=O)NNC(=S)NCC)c3ccccc3n2)c1	APP transl inh 53
Cc1ccc(-c2nn3cnnc3c3ccccc23)cc1	BaF3 tox 82
CCCCNC(=NCc1cccc(C(F)(F)F)c1)Nc1ccccc1	none (no result: APP transl inh, BaF3 tox, Ba/F3 V617F tox)
CCOc1ccc(C(=O)Nc2nnc(SCC(=O)NCC3CCCO3)s2)cc1 (configuration not stated)	aSyn 5UTR inh 75.9 (no result: APP transl inh, BaF3 tox, Ba/F3 V617F tox)
Cc1ccc(C2(C)NC(=O)N(CC(=O)Nc3nc(-c4ccccn4)cs3)C2=O)cc1 (configuration not stated)	aSyn 5UTR inh 80.1 (no result: APP transl inh, IEC-6 tox, BaF3 tox, KLF5 inhibitor, Ba/F3 V617F tox)
CCOC(=O)C1CCN(C(=O)c2ccc(Cl)c(S(=O)(=O)N3CCOCC3)c2)CC1	BaF3 tox 92
COc1ccc(C(C(=O)NC(C)(C)C)N(C(=O)CCC(=O)Nc2cc(C)on2)c2c(C)cccc2C)cc1 (configuration not stated)	none (no result: APP transl inh, BaF3 tox, Ba/F3 V617F tox)
Cc1ccccc1OCCn1cnc2c(N)ncnc21	BaF3 tox 32.7, Ba/F3 V617F tox 56.7
Cc1ccc(NC2=CC(=O)C(=O)c3ccccc32)cc1	aSyn 5UTR inh 103
COc1ccc(Nc2cc(C)nc3ccccc23)cc1	none
COc1ccc(Nc2nc(N)c([N+](=O)[O-])c(NC3CCCCC3)n2)cc1	aSyn 5UTR inh 62 (no result: APP transl inh, BaF3 tox, Ba/F3 V617F tox)
N#C/C(=C\c1ccc(N2CCOCC2)o1)c1nc2ccccc2[nH]1	none
O=C(Nc1nc(-c2ccccn2)cs1)c1ncc(Cl)c(Cl)c1Cl	none
c1ccc2c(c1)cnc1ccccc12	none (no result: APP transl inh)
Cc1nn(C(C)C(=O)NCc2ccco2)c(C)c1[N+](=O)[O-] (configuration not stated)	none
COc1cccc(CN2CCN(CCCc3ccccc3)C(CCO)C2)c1O (configuration not stated)	none (no result: APP transl inh, BaF3 tox, Ba/F3 V617F tox)
COc1cc2c(cc1OC)C(C)N(C(=O)c1nccnc1C(=O)O)CC2 (configuration not stated)	none (no result: APP transl inh)
CS(=O)(=O)N(CC(=O)Nc1cccc(F)c1)c1cccc([N+](=O)[O-])c1	none
Cn1c(-c2cccc([N+](=O)[O-])c2)[n+](C)c2ccccc21	BaF3 tox 70.5, Ba/F3 V617F tox 58.0
Cc1c(CCC(=O)O)c(=O)oc2cc3oc4c(c3cc12)CCCC4	aSyn 5UTR inh 68 (no result: APP transl inh)
COc1cc(C(=O)NC(=S)NNC(=O)c2cnccn2)cc(OC)c1OC	aSyn 5UTR inh 78.9
C/C(=N\NC(=O)C(C)n1nc(C)c([N+](=O)[O-])c1C)c1ccccc1O (configuration not stated)	aSyn 5UTR inh 78
COc1ccc(OC)c(C2(O)CSC(=Nc3cccnc3)N2Cc2ccco2)c1 (configuration not stated)	none
Cn1c(O)c(N=NC(=O)c2cc(-c3cccs3)nc3ccccc23)c2ccccc21	none
O=C(CN1C(=O)C2C3C=CC(C3)C2C1=O)OCC(=O)c1ccc(Cl)c([N+](=O)[O-])c1 (configuration not stated)	none (no result: APP transl inh, BaF3 tox, Ba/F3 V617F tox)
CCC(Oc1ccccc1)C(=O)Nc1ccc(C)c(S(=O)(=O)N2CCOCC2)c1 (configuration not stated)	none (no result: APP transl inh, IEC-6 tox, BaF3 tox, KLF5 inhibitor, Ba/F3 V617F tox)
c1ccc(-c2noc(C3CCC3)n2)nc1	none (no result: APP transl inh)
CC(=O)OCCc1[nH]c2ccccc2c1C	none (no result: APP transl inh, BaF3 tox, Ba/F3 V617F tox)
O=C(COc1ccccc1[N+](=O)[O-])N/N=C/C=C/c1ccco1	BaF3 tox 95
O=C(O)c1ccc(N=N/C(=N\Nc2ccc(C(=O)O)cc2)c2ccccc2)cc1	none (no result: APP transl inh, IEC-6 tox, BaF3 tox, KLF5 inhibitor, Ba/F3 V617F tox)
Cc1ccc2[nH]c3c(N4CCCCCC4)ncnc3c2c1	BaF3 tox 48, Ba/F3 V617F tox 46
CC(=O)n1c(Cl)c(NC(=O)CCl)c2ccccc21	APP transl inh 75
CCOc1cc(C2C3=C(CCCC3=O)N(C)C3=C2C(=O)CCC3)cc(Cl)c1O	BaF3 tox 58, Ba/F3 V617F tox 58
COc1ccc(CCC(=O)NCC(=O)OCc2ccccc2)cc1	none (no result: APP transl inh, BaF3 tox, Ba/F3 V617F tox)
NS(=O)(=O)c1ccc(CCNC(=O)NC2(C(F)(F)F)Oc3ccccc3O2)cc1	BaF3 tox 39, Ba/F3 V617F tox 57
C/C(=N\Nc1nc(C)c(C)s1)c1ccc([N+](=O)[O-])cc1	none
Cc1onc(-c2ccccc2Cl)c1C(=O)OCN1C(=O)c2ccccc2C1=O	BaF3 tox 95.2
CCN(CC)C(=S)Nc1ccc(Cl)c(Cl)c1	BaF3 tox 31.8
COc1cc(NCCCCCCCN)c2ncccc2c1	BaF3 tox 37, Ba/F3 V617F tox 50
CN(C(=O)OC(C)(C)C)c1ccc(-c2nc3ccccc3s2)cc1	aSyn 5UTR inh 104.2 (no result: APP transl inh, IEC-6 tox, BaF3 tox, KLF5 inhibitor, Ba/F3 V617F tox)
N=c1n(Cc2ccc(Cl)cc2)c2ccccc2n1CC(O)COc1ccccc1 (configuration not stated)	BaF3 tox 36
Cc1ccc(-c2cc(C(=O)N/N=C/c3c(C)nn(-c4ccccc4)c3C)[nH]n2)cc1	APP transl inh 95, aSyn 5UTR inh 66
Cc1ccc(C)c(S(=O)(=O)N2CCN(C(=O)CCC(=O)c3cc(C)sc3C)CC2)c1	none (no result: APP transl inh, IEC-6 tox, BaF3 tox, KLF5 inhibitor, Ba/F3 V617F tox)
CC(=O)Nc1ccc(C#Cc2ccc(NC(C)=O)cc2)cc1	aSyn 5UTR inh 74
CC(OC(=O)c1cccc(S(=O)(=O)N2CCCCCC2)c1)C(=O)Nc1ccc(S(N)(=O)=O)cc1 (configuration not stated)	none (no result: APP transl inh, IEC-6 tox, BaF3 tox, KLF5 inhibitor, Ba/F3 V617F tox)
